# From the supplement of paper PMC4466140
# B1: unnamed (peptide)
# chain: LYKRKPILLPDPKPL
# Biological target: ScPex13
# Assay: SPOT peptide array binding signal intensity (averaged, normalized) (arbitrary units (background-subtracted, floor 0; scale differs between SH3 domains)); higher = stronger binding of the SH3 domain to the peptide
# Method: (§1)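 GST-tagged SH3 domains from S. cerevisiae (Sc), A. gossypii (Ag), C. albicans (Ca) and S. pombe (Sp) were incubated at 10 ug/ml overnight at 4 C on cellulose SPOT membranes carrying 292 synthetic 15-mer peptides mined from the S. cerevisiae proteome (cysteines replaced by serines). Binding was detected with anti-GST antibody, HRP secondary and chemiluminescence, quantified with Genespotter, and reported as normalized spot intensities averaged over biological replicates.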
row,Binder,SPOT peptide array binding signal intensity
1,B1,≤ 0

# Biological target: ScRvs167
# Assay: as above
# Method: as §1
row,Binder,SPOT peptide array binding signal intensity
1,B1,16.7

# Biological target: ScSho1
# Assay: as above
# Method: as §1
row,Binder,SPOT peptide array binding signal intensity
1,B1,62.5

# Biological target: ScSla1-D1-D2
# Assay: as above
# Method: as §1
row,Binder,SPOT peptide array binding signal intensity
1,B1,135

# Biological target: ScSla1-D3
# Assay: as above
# Method: as §1
row,Binder,SPOT peptide array binding signal intensity
1,B1,5

# Biological target: SpAbp1-D1
# Assay: as above
# Method: as §1
row,Binder,SPOT peptide array binding signal intensity
1,B1,29

# Biological target: SpBbc1
# Assay: as above
# Method: as §1
row,Binder,SPOT peptide array binding signal intensity
1,B1,≤ 0

# Biological target: SpBzz1-D1
# Assay: as above
# Method: as §1
row,Binder,SPOT peptide array binding signal intensity
1,B1,188

# Biological target: SpBzz1-D2
# Assay: as above
# Method: as §1
row,Binder,SPOT peptide array binding signal intensity
1,B1,0.5

# Biological target: SpCyk3
# Assay: as above
# Method: as §1
row,Binder,SPOT peptide array binding signal intensity
1,B1,≤ 0

# Biological target: SpHof1
# Assay: as above
# Method: as §1
row,Binder,SPOT peptide array binding signal intensity
1,B1,6.25

# Biological target: SpHof1-2
# Assay: as above
# Method: as §1
row,Binder,SPOT peptide array binding signal intensity
1,B1,7.5

# Biological target: SpHof1-3
# Assay: as above
# Method: as §1
row,Binder,SPOT peptide array binding signal intensity
1,B1,83

# Biological target: SpHse1
# Assay: as above
# Method: as §1
row,Binder,SPOT peptide array binding signal intensity
1,B1,4

# Biological target: SpLsb1
# Assay: as above
# Method: as §1
row,Binder,SPOT peptide array binding signal intensity
1,B1,19.8

# Biological target: SpLsb4
# Assay: as above
# Method: as §1
row,Binder,SPOT peptide array binding signal intensity
1,B1,≤ 0

# Biological target: SpMyo1
# Assay: as above
# Method: as §1
row,Binder,SPOT peptide array binding signal intensity
1,B1,≤ 0

# Biological target: SpNbp2
# Assay: as above
# Method: as §1
row,Binder,SPOT peptide array binding signal intensity
1,B1,5.5

# Biological target: SpPex13
# Assay: as above
# Method: as §1
row,Binder,SPOT peptide array binding signal intensity
1,B1,≤ 0

# Biological target: SpRvs167
# Assay: as above
# Method: as §1
row,Binder,SPOT peptide array binding signal intensity
1,B1,12.3

# Biological target: SpSla1-D1-D2
# Assay: as above
# Method: as §1
row,Binder,SPOT peptide array binding signal intensity
1,B1,≤ 0

# Biological target: SpSla1-D3
# Assay: as above
# Method: as §1
row,Binder,SPOT peptide array binding signal intensity
1,B1,≤ 0
